# PfGluPho inh: PfG6PD (Plasmodium falciparum) enzyme inhibition; PfGluPho enzyme, NADPH resazurin-diaphorase fluorescence; inhibition, % at 20 µM; actives 0.78% (n = 350,000); AID 504690;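 active = inhibition reaching at least a set limit at 20 µM in the primary screen, cut at about 59% in these data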;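 note: 0% = DMSO wells with substrate and 100% = DMSO wells lacking glucose-6-phosphate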
# GC-A act: GC-A (human) enzyme activation; P16066; HEK293 GC-A cells, cGMP TR-FRET, EC30 ANP; 0% at EC30 ANP, 100% saturating ANP; activation, % at 10 µM; actives 0.14% (n = 370,000); in the data active = activation above about 40%
# APOBEC3A inh: blocks human APOBEC3A ssDNA deamination | actives 0.41% (n = 330,000) | inhibition, % at 20 µM | recombinant A3A, FAM/TAMRA ssDNA deamination fluorescence | P31941;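 active = at least 40% inhibition at 20 µM here, with at most 30% in a related deaminase screen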;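 note: plate controls were A3A with DMSO for no effect and wells lacking A3A enzyme for full effect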
# Neddylation inh: blocks human cullin neddylation. P61081+Q13564. actives 0.58% (n = 360,000). inhibition, % at 25 µM. TR-FRET cullin neddylation, biochemical; in the data active = inhibition above about 36%
# NPR2 activator: GC-B (human) receptor activation; activation, % at 10 µM; HEK293-GC-B cells, CNP EC30, cGMP TR-FRET; 0% at EC30 CNP, 100% saturating CNP; actives 0.11% (n = 370,000); AID 1920062;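 active = activation at 10 µM reaching about 35% in either raw or pattern-adjusted values, limit read from the data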
# A3G deaminase: APOBEC3G (human) deaminase inhibition. Q9HC16. inhibition, % at 20 µM. recombinant A3G, ssDNA deamination FAM/TAMRA fluorescence. AID 493012. actives 0.28% (n = 330,000);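 active = inhibition of at least 40% at 20 µM, with no more than 30% in the related APOBEC3A deaminase screen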;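 note: plate controls were DMSO wells with A3G for no effect and wells lacking A3G enzyme for full effect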
# * = called active by the depositor; nt = no result given. Compounds with a hit are over-represented: about 2% of the library has one in this group of screens.
SMILES,PfGluPho inh,GC-A act,APOBEC3A inh,Neddylation inh,NPR2 activator,A3G deaminase
COCCNC(=O)C(C)N1c2cccc3cccc(c23)S1(=O)=O (configuration not stated),17,2,-13,35,4,-8
O=[N+]([O-])c1ccc(/C=N/N=C/c2ccc([N+](=O)[O-])o2)o1,60*,13,nt,7,3,nt
N#CCCN1CCN(C(=S)c2ccc(-c3cccc(Cl)c3)o2)CC1,2,21,-4,-23,73*,2
COC(=O)Nc1c(-c2ccccc2)nc2ccc(Cl)cn12,4,1,-2,25,3,-1
O=c1[nH]c2ccccc2c(O)c1O,75*,8,1,nt,7,32
Cc1nc2c(n1O)CCC/C2=N\O,-3,6,-2,-3,0,-5
COC(=O)[C@]12C[C@H](CC(=O)NCc3ccc(C)o3)C(=O)N(Cc3ccc4c(c3)OCO4)C1=C[C@H](C(C)(C)C)O[C@@H]2C,nt,-3,nt,nt,-4,nt
Oc1ccc(N=Cc2ccc(OCc3ccccc3)cc2)cc1,87*,2,7,-22,3,9
Cc1cccc(-c2cccc3c4c([nH]c23)[C@@H]2C[C@H](N(C)C(=O)C3CCCCC3)[C@H]([C@H](C)O)CN2CC4)c1,nt,-3,nt,nt,4,nt
CCCCOCCCNC(=O)C[C@H]1C[C@@]2(C(=O)OC)C(=C[C@H](C(C)C)O[C@@H]2C2CC2)N(Cc2cccc3ccccc23)C1=O,nt,-8,nt,nt,1,nt
NC(=O)NCCC1=CCCCC1,3,0,0,5,1,-5
NC(c1csc(Nc2nccc(C(F)(F)F)n2)n1)C1CCCCC1 (configuration not stated),nt,-1,nt,-4,50*,nt
COc1ccc(COc2cc(-c3cccc(OC)c3)nc3ccc(NC(=O)c4ccccc4)cc23)cc1,2,40*,0,36,44*,-6
Cc1[nH]c(=S)c(C#N)c(C)c1Cc1ccccc1,51,1,-6,-63,6,-6
O=C(CCc1ccccc1)N[C@H]1[C@H](OC(=O)c2cnccn2)CCC[C@]12C(=O)N(Cc1ccccc1)c1ccccc12,nt,-6,nt,nt,-9,nt
C[C@@H]1ON(C)[C@H]2C[C@H]3c4[nH]c5cccc(-c6ccccc6F)c5c4CCN3C(=O)[C@@H]12,nt,3,nt,nt,4,nt
O=c1[nH]c2cc3c(cc2cc1CN(CCO)S(=O)(=O)c1ccccc1)OCCO3,-15,1,6,37*,-1,3
COC(=O)[C@]12C[C@H](CC(=O)NCc3ccc(OC)c(OC)c3)C(=O)N(Cc3cccc4ccccc34)C1=C[C@H](COCc1ccccc1)O[C@@H]2C,nt,1,nt,nt,-3,nt
N#Cc1ccc(NC(=O)COC(=O)CSc2nnc(-c3ccc(Cl)cc3)o2)cc1,-15,62*,0,8,-10,-11
O=c1[nH]c2cc3c(cc2cc1CN(CC1CCCO1)S(=O)(=O)c1ccccc1)OCCO3 (configuration not stated),-3,1,-1,20,1,6
CCn1c2ccccc2c2cc(C=NNC(=O)c3cc(-c4ccc(OC)cc4)n[nH]3)ccc21,nt,-3,nt,nt,-6,nt
COc1ccc(N2CCN(CCCNC(=O)CCc3ccc(F)cc3)CC2)cc1,nt,4,nt,nt,-4,nt
CC(=O)c1ccc(NC(=O)c2ccc3nc(-c4ccco4)c(-c4ccco4)nc3c2)cc1,78*,nt,96,-24,nt,87
Cc1c(C(=O)NCC2CCCO2)oc2ccc3c(c12)C(=O)CC(C)(C)O3 (configuration not stated),-12,14,-20,37*,13,-8
Cc1sc2nc(SCC(=O)NCc3ccco3)n(C)c(=O)c2c1C,-3,3,-17,0,4,-2
SMILES,PfGluPho inh,GC-A act,APOBEC3A inh,Neddylation inh,NPR2 activator,A3G deaminase
Fc1ccc(-[n+]2nc(Nc3ccccc3)sc2-c2c(Cl)cccc2Cl)cc1,64*,-9,4,-35,-8,22
COc1cc(OC)cc(C(=O)NCCCN2CCOCC2)c1,-2,-1,-3,7,0,-5
CCCCNC(=O)NS(=O)(=O)c1ccc(NC(=O)CSc2nnc(-c3cccs3)n2-c2ccc(OC)cc2)cc1,nt,-3,nt,nt,2,nt
C=CCN1[C@@H](Cc2ccccc2)COc2cccc(N3CCCC3)c2S1(=O)=O,nt,-3,nt,nt,-9,nt
c1ccc(C[n+]2cccc3c4ccccc4ccc32)cc1,-5,5,9,60*,2,-7
O=C(O)CCn1c2c(c3ccccc31)CCCC2,24,-1,1,16,6,-7
CC(C)(C)NC(=O)C(c1ccncc1)n1c(=O)c(-c2ccco2)nc2ccccc21 (configuration not stated),nt,-1,nt,40*,-5,nt
C#CCN1CC(N(C)CCOC(=O)c2cc(C)cc(C)c2)CS1(=O)=O (configuration not stated),nt,1,nt,nt,3,nt
Brc1ccc(Cn2c(-c3cncs3)nc3ccccc32)cc1,7,53*,-4,-76,5,-1
Cn1c(NC(=O)c2ccccc2)nc(Cc2ccccc2)c1-c1ccccc1,nt,1,nt,nt,3,nt
CNC(=O)c1c(NC(=O)c2cccc(C)c2)sc2c1CCC2,38,-2,-7,49*,-9,8
Clc1ccc(OCCSc2ncccn2)cc1,22,55*,-3,-6,-7,-3
Cc1ccc(S(=O)(=O)NNc2ccccc2)c(C)c1,83*,-2,nt,-5,2,nt
COc1ccc(C(CNC(=O)c2oc3ccc(OC)cc3c2C)N2CCCC2)cc1 (configuration not stated),-8,-19,-2,50*,-14,-4
Nc1nc2ccccc2[nH]1,-2,1,1,2,3,0
C#CCNC(=O)C[C@H]1C(=O)N(Cc2ccc(OC)cc2)C2=CCCC[C@@]21C(=O)OCC,nt,-3,nt,nt,1,nt
COc1ccccc1-c1cc(C(F)(F)F)nc(S(=O)(=O)CCCC(=O)Nc2cc(C)on2)n1,15,76*,-5,35,10,-5
C=CCN1[C@@H](C)COc2cc(N3CCCC3)ccc2S1(=O)=O,nt,5,nt,nt,5,nt
CCCC(=O)Nc1nc(-c2ccc(Cl)s2)cs1,12,55*,0,-10,1,-5
COC(=O)[C@]12C[C@H](CC(=O)N3CCCCC3)C(=O)N(CCC3=CCCCC3)C1=C[C@H](C(C)C)O[C@@H]2C1CC1,nt,-5,nt,nt,-6,nt
CC(=O)N1N=C2/C(=C/c3ccccc3)CCCC2C1c1ccccc1 (configuration not stated),-3,5,-2,47*,0,-6
COC(=O)C1=CN(c2ccc(OC)cc2)C=C(C(=O)OC)C1c1cc(OC)c(OC)cc1OC,-8,4,-2,59*,2,-7
CCN(c1ccccc1)S(=O)(=O)c1ccc(N2CCN(c3ccc(OC)cc3)CC2)nc1,11,-1,-4,3,1,-11
CCOc1ccc2oc(C(=O)NCC(c3ccco3)N(C)C)c(C)c2c1 (configuration not stated),-6,0,1,47*,-2,-4

# Screening results from PubChem.
